In PubChem BioAssay (Tox21):
Results filed as inconclusive are left out. Activity calls are given as the source filed them. Unless noted, calls come from the whole dose curve; as a rule, active = well fitted curve in the direction sought with a large enough effect in the repeat runs; inconclusive = weak or mixed curves; inactive = no such curve, though single readings can be large; an effect the other way counts as inactive or inconclusive.

Key:
[1] = qHTS assay to identify aromatase inhibitors - cell viability counter screen (AID 743084);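 note: cells stimulated with testosterone during compound exposure; nearly all actives have a fitted effect of over 55% in size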
[2] = molecular target: Aryl hydrocarbon receptor (Homo sapiens) (UniProt P35869); experiment: qHTS assay to identify small molecule that activate the aryl hydrocarbon receptor (AhR) signaling pathway (AID 743085); note: nearly all actives have a fitted effect of over 15% in size; note: potency is the fitted concentration of half-maximal effect;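 for activation: HG2L7.5c1 human HepG2 liver cells with stably integrated DRE-driven firefly reporter; series mostly up to about 70 µM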
Sequence of Aryl hydrocarbon receptor (Homo sapiens) (P35869 whole entry, looked up): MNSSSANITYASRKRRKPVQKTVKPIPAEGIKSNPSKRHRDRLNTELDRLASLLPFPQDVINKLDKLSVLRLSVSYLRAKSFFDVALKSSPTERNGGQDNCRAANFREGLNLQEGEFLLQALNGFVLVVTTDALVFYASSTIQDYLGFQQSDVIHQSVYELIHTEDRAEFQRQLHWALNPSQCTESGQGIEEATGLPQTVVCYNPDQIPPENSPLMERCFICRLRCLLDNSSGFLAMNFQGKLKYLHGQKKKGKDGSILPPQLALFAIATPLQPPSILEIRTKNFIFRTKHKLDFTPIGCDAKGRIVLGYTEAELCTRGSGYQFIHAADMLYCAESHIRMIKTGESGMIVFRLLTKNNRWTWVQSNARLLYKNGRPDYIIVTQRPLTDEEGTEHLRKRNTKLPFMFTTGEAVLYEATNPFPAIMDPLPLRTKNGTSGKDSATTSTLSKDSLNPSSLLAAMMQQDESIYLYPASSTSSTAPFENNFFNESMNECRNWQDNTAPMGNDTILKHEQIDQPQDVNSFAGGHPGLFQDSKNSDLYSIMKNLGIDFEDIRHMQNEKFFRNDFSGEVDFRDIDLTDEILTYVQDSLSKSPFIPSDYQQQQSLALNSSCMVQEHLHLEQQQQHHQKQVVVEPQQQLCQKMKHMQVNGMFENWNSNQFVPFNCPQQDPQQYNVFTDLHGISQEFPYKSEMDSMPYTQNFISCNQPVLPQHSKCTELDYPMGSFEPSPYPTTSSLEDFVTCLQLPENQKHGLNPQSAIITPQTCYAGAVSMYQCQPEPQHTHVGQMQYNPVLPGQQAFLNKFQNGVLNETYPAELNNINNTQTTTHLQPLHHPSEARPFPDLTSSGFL
Summary of the method: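 Compounds were tested in HepG2 hepatocellular carcinoma cells harbouring a stably integrated luciferase gene under control of 20 DREs. Increased reporter signal after 24 h treatment at 37C was taken as AhR activation.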

[3] = qHTS assay to identify small molecule that activate the aryl hydrocarbon receptor (AhR) signaling pathway - cell viability counter screen (AID 743086);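 note: HepG2 liver cells carrying the AhR DRE luciferase reporter; series mostly up to about 70 µM; nearly all actives have a fitted effect of over 45% in size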
Summary of the method: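 HepG2-AhR-luc (HG2L7.5c1) cells, 4000/well, treated 24 h at 37 C with compound; viability measured as CellTiter-Fluor fluorescence after 30 min in the same wells as the luciferase read.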

[4] = molecular target: Peroxisome proliferator-activated receptor gamma (Homo sapiens) (UniProt P37231); experiment: qHTS assay to identify small molecule agonists of the peroxisome proliferator-activated receptor gamma (PPARg) signaling pathway (AID 743094; active = well fitted activation curve with a large enough effect in the signal ratio in the repeat runs, not every such curve was filed as active; the % refers to the signal ratio)
Sequence of Peroxisome proliferator-activated receptor gamma (Homo sapiens) (P37231 whole entry, looked up): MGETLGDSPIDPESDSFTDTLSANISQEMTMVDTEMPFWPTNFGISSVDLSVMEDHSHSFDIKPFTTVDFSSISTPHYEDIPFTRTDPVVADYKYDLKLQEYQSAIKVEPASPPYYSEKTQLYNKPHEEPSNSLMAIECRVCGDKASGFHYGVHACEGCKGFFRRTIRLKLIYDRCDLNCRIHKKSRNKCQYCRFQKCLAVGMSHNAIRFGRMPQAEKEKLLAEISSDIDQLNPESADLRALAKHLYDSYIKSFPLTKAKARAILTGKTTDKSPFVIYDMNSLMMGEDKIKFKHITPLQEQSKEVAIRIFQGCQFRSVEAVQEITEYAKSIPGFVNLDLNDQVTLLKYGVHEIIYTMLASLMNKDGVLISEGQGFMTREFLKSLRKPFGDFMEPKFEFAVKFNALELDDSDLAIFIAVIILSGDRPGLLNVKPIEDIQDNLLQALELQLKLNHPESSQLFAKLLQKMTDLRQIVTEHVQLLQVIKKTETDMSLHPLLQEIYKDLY
Summary of the method: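 Compounds dissolved in DMSO were added to PPARg UAS-bla HEK293H cells for 17 h at 37C, and reporter expression was quantified by fluorescence intensity after 1 h with LiveBLAzer B/G FRET substrate.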

[5] = molecular target: Peroxisome proliferator-activated receptor gamma (Homo sapiens) (UniProt P37231); experiment: qHTS assay to identify small molecule antagonists of the peroxisome proliferator-activated receptor gamma (PPARg) signaling pathway (AID 743191; calls by dose curve; note: series mostly up to about 63 µM; nearly all actives have a fitted effect of over 30% in size)
Summary of the method: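 GeneBLAzer PPARg UAS-bla HEK293H cells, 5 h post-plating, exposed to compounds 17 h at 37C. LiveBLAzer B/G FRET substrate added for 1 h at room temperature; beta-lactamase reporter read by fluorescence intensity.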

[6] = qHTS assay to identify small molecule antagonists of the peroxisome proliferator-activated receptor gamma (PPARg) signaling pathway - cell viability counter screen (AID 743194); note: nearly all actives have a fitted effect of over 55% in size
Summary of the method: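 Cytotoxicity counter screen in PPARg-bla HEK293H cells, same wells as reporter assay. Compounds plus 50 nM rosiglitazone (final) for 17 h at 37 C, then viability read by CellTiter-Glo luminescence.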

[7] = qHTS assay for small molecule agonists of the antioxidant response element (ARE) signaling pathway (AID 743202; active = well fitted activation curve with a large enough effect in the signal ratio in the repeat runs, not every such curve was filed as active; the % refers to the signal ratio; note: potency is the fitted concentration of half-maximal effect)
Summary of the method: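 ARE-bla HepG2 cells (beta-lactamase reporter under the antioxidant response element), plated 5 hours, then exposed to compounds 16 hours at 37 C. LiveBLAzer B/G FRET substrate added for 2 hours at room temperature; fluorescence intensity read.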

[8] = qHTS assay for small molecule agonists of the antioxidant response element (ARE) signaling pathway - cell viability counter screen (AID 743203; calls by dose curve; note: nearly all actives have a fitted effect of over 55% in size)
Summary of the method: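 Following 16 hrs of compound treatment at 37C, HepG2 cells with an ARE-controlled beta-lactamase gene were lysed with CellTiter-Glo. Luminescence was read after 30 min at room temperature.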

[9] = qHTS assay for small molecule activators of the heat shock response signaling pathway - cell viability counter screen (AID 743209); note: nearly all actives have a fitted effect of over 50% in size
Summary of the method: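 Readout: CellTiter-Glo luminescence, 30 min at room temperature. System: HSE-bla HeLa cells, 1500/well, plated overnight. Treatment: compounds in DMSO, 5 h at 37 C.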

[10] = qHTS assay for small molecule activators of the heat shock response signaling pathway (AID 743210; active = well fitted activation curve with a large enough effect in the signal ratio in the repeat runs, with a control signal flat, not every such curve was filed as active; the % refers to the signal ratio; note: series mostly up to about 63 µM)
Summary of the method: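 HSE-bla HeLa cells (beta-lactamase reporter under heat shock response elements), plated overnight, then exposed to compounds 5 h at 37 C; LiveBLAzer B/G FRET substrate added, 2.5 h at room temperature, fluorescence intensity read.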

[11] = qHTS assay to identify small molecule agonists of the peroxisome proliferator-activated receptor delta (PPARd) signaling pathway - cell viability counter screen (AID 743211); note: nearly all actives have a fitted effect of over 55% in size
Summary of the method: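 Counter screen for cytotoxicity run in parallel with the PPARd reporter screen. Beta-lactamase reporter HEK293H cells exposed to compounds 17 h; ATP-based CellTiter-Glo luminescence quantified viability.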

[12] = qHTS assay to identify small molecule antagonists of the peroxisome proliferator-activated receptor delta (PPARd) signaling pathway - cell viability counter screen (AID 743213); note: nearly all actives have a fitted effect of over 50% in size
Summary of the method: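 HEK293H PPARd UAS-bla cells, 5 h pre-incubation, compound + L165041 300 nM final, 17 h 37 C; B/G FRET substrate 2 h RT; then CellTiter-Glo 30 min RT, luminescence.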

[13] = qHTS assay to identify small molecule antagonists of the farnesoid-X-receptor (FXR) signaling pathway - cell viability counter screen (AID 743221; active = well fitted cell-killing curve with a large enough effect in the repeat runs, not every such curve was filed as active; note: nearly all actives have a fitted effect of over 50% in size)
Summary of the method: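 Multiplexed counter screen: viability of FXR-bla HEK 293T cells under agonist stimulation by chenodeoxycholic acid (50 uM, final) and test compound for 16 h at 37 C, measured by CellTiter-Glo luminescence in the reporter wells.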

[14] = qHTS assay to identify small molecule agonists of the farnesoid-X-receptor (FXR) signaling pathway - cell viability counter screen (AID 743218); note: nearly all actives have a fitted effect of over 45% in size
Summary of the method: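 Parallel cytotoxicity test: compound-treated (16 h, 37 C) HEK 293T FXR-bla reporter cells were lysed with CellTiter-Glo and luminescence recorded.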

[15] = molecular target: Bile acid receptor (Homo sapiens) (UniProt Q96RI1); experiment: qHTS assay to identify small molecule agonists of the farnesoid-X-receptor (FXR) signaling pathway (AID 743220; active = well fitted activation curve with a large enough effect in the signal ratio in the repeat runs, not every such curve was filed as active; the % refers to the signal ratio)
Sequence of Bile acid receptor (Homo sapiens) (Q96RI1 whole entry, looked up): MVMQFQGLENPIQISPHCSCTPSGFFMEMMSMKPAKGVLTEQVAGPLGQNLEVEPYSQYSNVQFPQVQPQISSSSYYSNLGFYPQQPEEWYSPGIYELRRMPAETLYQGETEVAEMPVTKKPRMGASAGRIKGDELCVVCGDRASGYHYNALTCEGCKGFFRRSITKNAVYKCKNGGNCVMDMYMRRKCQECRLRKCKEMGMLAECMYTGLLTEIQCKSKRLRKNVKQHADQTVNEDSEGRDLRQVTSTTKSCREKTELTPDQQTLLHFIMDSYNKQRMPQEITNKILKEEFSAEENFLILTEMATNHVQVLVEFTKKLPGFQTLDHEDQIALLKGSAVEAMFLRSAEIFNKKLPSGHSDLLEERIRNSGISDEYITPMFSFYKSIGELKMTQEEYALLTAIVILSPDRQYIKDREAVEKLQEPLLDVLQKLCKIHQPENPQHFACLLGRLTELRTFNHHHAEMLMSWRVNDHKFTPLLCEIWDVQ
Summary of the method: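 Beta-lactamase reporter under UAS control in GeneBLAzer FXR HEK 293T cells (5000/well) measured with LiveBLAzer FRET substrate after 2 h at room temperature. Compound exposure lasted 16 h at 37C.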

[16] = molecular target: Peroxisome proliferator-activated receptor delta (Homo sapiens) (UniProt Q03181); experiment: qHTS assay to identify small molecule antagonists of the peroxisome proliferator-activated receptor delta (PPARd) signaling pathway (AID 743215; active = well fitted inhibition curve with a large enough effect in the signal ratio in the repeat runs, not every such curve was filed as active; the % refers to the signal ratio;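 note: cells stimulated with agonist L165041 at 300 nM final during compound exposure; series mostly up to about 62 µM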)
Sequence of Peroxisome proliferator-activated receptor delta (Homo sapiens) (Q03181 whole entry, looked up): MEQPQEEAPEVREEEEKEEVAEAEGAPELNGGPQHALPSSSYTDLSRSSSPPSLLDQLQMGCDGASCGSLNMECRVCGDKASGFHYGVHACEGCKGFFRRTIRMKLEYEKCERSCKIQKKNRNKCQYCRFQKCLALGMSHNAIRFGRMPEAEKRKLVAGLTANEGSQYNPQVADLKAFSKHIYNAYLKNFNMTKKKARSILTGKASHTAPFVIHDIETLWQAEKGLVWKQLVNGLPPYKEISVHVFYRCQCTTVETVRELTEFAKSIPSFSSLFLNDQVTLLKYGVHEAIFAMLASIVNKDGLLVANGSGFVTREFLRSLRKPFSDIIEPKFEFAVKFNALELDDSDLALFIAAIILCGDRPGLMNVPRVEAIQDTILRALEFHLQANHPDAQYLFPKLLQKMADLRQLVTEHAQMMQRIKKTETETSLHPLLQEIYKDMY
Summary of the method: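 HEK293H UAS-bla, PPARd; agonist L165041 300 nM final with cpd in DMSO; 37 C 17 h; FRET substrate, RT 2 h; fluorescence intensity.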

[17] = molecular target: Vitamin D3 receptor (Homo sapiens) (UniProt P11473); experiment: qHTS assay to identify small molecule agonists of the vitamin D receptor (VDR) signaling pathway (AID 743222; calls by dose curve)
Sequence of Vitamin D3 receptor (Homo sapiens) (P11473 whole entry, looked up): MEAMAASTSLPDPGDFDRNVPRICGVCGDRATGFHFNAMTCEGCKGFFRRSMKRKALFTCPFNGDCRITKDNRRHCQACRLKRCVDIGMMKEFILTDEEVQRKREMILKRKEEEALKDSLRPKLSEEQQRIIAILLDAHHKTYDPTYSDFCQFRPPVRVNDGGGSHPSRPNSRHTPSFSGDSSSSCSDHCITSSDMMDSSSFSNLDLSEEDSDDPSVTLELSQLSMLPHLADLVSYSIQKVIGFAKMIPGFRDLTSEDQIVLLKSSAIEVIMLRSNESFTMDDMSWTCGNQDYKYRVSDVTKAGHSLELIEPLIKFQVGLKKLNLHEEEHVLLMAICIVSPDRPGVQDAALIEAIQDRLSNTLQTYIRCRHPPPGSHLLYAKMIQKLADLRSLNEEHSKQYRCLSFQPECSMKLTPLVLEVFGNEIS
Summary of the method: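 In VDR-bla cells, compound-induced beta-lactamase expression is quantified by FRET substrate fluorescence. Treatment lasts 16 h at 37C; substrate develops 2 h at room temperature.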

[18] = molecular target: Vitamin D3 receptor (Homo sapiens) (UniProt P11473); experiment: qHTS assay to identify small molecule antagonists of the vitamin D receptor (VDR) signaling pathway (AID 743223; active = well fitted inhibition curve with a large enough effect in the signal ratio in the repeat runs, not every such curve was filed as active; the % refers to the signal ratio)
Summary of the method: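 Cells carrying a VDR-driven beta-lactamase reporter (VDR-bla) were co-treated with compound and 3 nM final 1alpha,25-dihydroxyvitamin D3 for 16 h at 37C; reporter activity was measured as FRET substrate fluorescence after 2 h at room temperature.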

[19] = molecular target: Peroxisome proliferator-activated receptor delta (Homo sapiens) (UniProt Q03181); experiment: qHTS assay to identify small molecule agonists of the peroxisome proliferator-activated receptor delta (PPARd) signaling pathway (AID 743212; calls by dose curve)
Summary of the method: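 GeneBLAzer UAS-bla HEK293H cells carrying a PPARδ construct were exposed to compounds at 37 °C. Beta-lactamase activity was read by FRET fluorescence after 2 h at room temperature with LiveBLAzer B/G substrate.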

[20] = molecular target: Bile acid receptor (Homo sapiens) (UniProt Q96RI1); experiment: qHTS assay to identify small molecule antagonists of the farnesoid-X-receptor (FXR) signaling pathway (AID 743217; active = well fitted inhibition curve with a large enough effect in the signal ratio in the repeat runs, not every such curve was filed as active; the % refers to the signal ratio)
Summary of the method: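 GeneBLAzer FXR-UAS-bla HEK 293T, CDCA-stimulated (50 uM final). Compound treatment 16 h, 37 °C. Detection: beta-lactamase cleavage of B/G FRET substrate, fluorescence.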

Measured: Potency

CC(CN)CCCN (centres undefined)
not listed: [14] | [15] | [16] | [17] | [18] | [19] | [20]
inactive: all other assays above

Nc1nc(N)c(-c2ccccc2)s1
not listed: [16] | [17] | [18] | [19] | [20]
inactive: all other assays above

CCCCCCCCCCCCCCC1CO1 (centres undefined)
not listed: [9] | [15] | [19] | [20]
inactive: all other assays above

CNS(=O)(=O)Cc1ccc2[nH]cc(CCN(C)C)c2c1
not listed: [13] | [18] | [20]
inactive: all other assays above

CCN(CC)C(C)=O
not listed: [13] | [14] | [15] | [20]
inactive: all other assays above

Cc1ccc(C(=O)C(C)CN2CCCCC2)cc1 (centres undefined)
active: [7] 23.7 µM
not listed: [14] | [16] | [19]
inactive: all other assays above

O=c1c2ccccc2nnn1CCl
not listed: [6] | [7] | [14] | [15] | [20]
inactive: all other assays above

S=C(S)NCCNC(=S)S
active: [7] 60 µM
not listed: [5] | [14] | [15] | [16] | [18] | [19] | [20]
inactive: all other assays above

CC(O)C1CCCCC1 (centres undefined)
not listed: [7] | [15] | [18] | [20]
inactive: all other assays above

O=C(NN1CCCC1)NS(=O)(=O)c1ccc(Cl)cc1
not listed: [6] | [13] | [20]
inactive: all other assays above

Cc1occc1S
not listed: [7] | [10] | [15] | [20]
inactive: all other assays above

Cc1ccc(O)c([C@H](CCN(C(C)C)C(C)C)c2ccccc2)c1
not listed: [7] | [11] | [12] | [15] | [19] | [20]
inactive: all other assays above

CCCC(=O)OCC
not listed: [7] | [15] | [20]
inactive: all other assays above

CC[C@H](C)[C@H](N)C(=O)O
not listed: [8] | [9] | [15] | [16] | [19] | [20]
inactive: all other assays above

COc1ccccc1OC(=O)Oc1ccccc1OC
not listed: [5] | [15] | [16] | [19] | [20]
inactive: all other assays above

NCCCN(CCO)CCO
not listed: [7] | [15] | [19] | [20]
inactive: all other assays above

O=C(O)[C@@H]1[C@H]2C[C@H]3c4[nH]c5ccccc5c4CCN3C[C@@H]2CC[C@@H]1O
active: [2] 7.17 µM
not listed: [5] | [10] | [18]
inactive: all other assays above
